Many of the other results were omitted from the sample, so hits are more common in it than they were.
KDM5B inh = Primary screen for KDM5B Histone Demethylases FDH-coupled qHTS; Lysine-specific demethylase 5B (Homo sapiens), Q9UGL1; KDM5B demethylase, FDH-coupled NADH fluorescence (FDH is formaldehyde dehydrogenase); Potency, µM (titrated, usually from 57.7 µM), actives largely listed as inhibitors; 220,000 tested, 2.6% active; AID 1347165, 2019; active = well fitted inhibition curve with a large enough effect; note: nearly all actives have a fitted effect of over 70% in size
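qHTS format, multiple compound concentrations. Buffer 50 mM HEPES pH 7.5/0.01% Tween-20; 200 nM KDM5BΔAP final; 10 min compound preincubation; substrate-mix levels 12.5 µM peptide, 25 µM α-KG, 0.25 mM NAD⁺; 30 min RT; ΔRFU.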
A number is an active result; i = inactive.

SMILES	KDM5B inh
Cc1ccc(F)cc1S(=O)(=O)N[C@@H]1CN(c2ncccn2)C[C@H]1CN(C)C	25µM
CCN1CCN(C(=O)c2ccc(-c3nnc4ccc(NC(=O)C5CCC5)cn34)cc2)CC1	20µM
CC1CCN(C(=O)COc2ncnc3ccc(Br)cc23)CC1	i
C[S+](=O)([O-])N1CCC(Cn2ccc3c(N4CCOCC4)nc(-c4ccc(CO)cc4)cc32)CC1	i
O=C(N/N=C/c1ccccc1C(F)(F)F)C1CC1	i
CNC(=O)CCn1ncc2cc(OC3CCc4cccc(-c5ccnc(C)c5)c43)ccc21 (stereo not drawn)	i
CN(C)CCOc1ccccc1-c1ccc(C#N)cc1	32µM
COc1ccccc1-c1nc2cnccn2c1NCCC(=O)Nc1cc(F)ccc1F	28µM
c1ccc(-n2cc(CN3CCCCC3c3ccccn3)nn2)cc1 (stereo not drawn)	28.2µM
Cc1oc2cc(OCCN3CCN(CCO)CC3)ccc2c(=O)c1-c1ccccc1	i
COc1ccc(C(=O)Nc2cnc3c(cnn3C(C)C)c2)cc1S(=O)(=O)N1CCCC1	i
CCCn1nc(C(=O)N(C)C(C)c2ccc(F)c(F)c2)c2ccccc2c1=O (stereo not drawn)	i
COc1ccccc1CCC(=O)NC(C)C(=O)N1CCN(c2ccccn2)CC1 (stereo not drawn)	25µM
CC(C)Cc1ccc(C(=O)O)s1	i
CCCc1sc(C(=O)N2CCCCCC2)cc1Br	i
NCCCCN1CCC(C(N)=O)CC1	i
CN(C)C(=O)c1nc(C(C)(C)C)c2cnccn12	89µM
O=c1[nH]c(C2CCCN(Cc3ccccc3)C2)nc2ccc(F)cc12 (stereo not drawn)	i
Cc1csc(SCC(=O)Nc2ccccc2C(N)=O)n1	i
COCCNC(=O)N1CCc2nc(N3CCN(C)CC3)[nH]c(=O)c2CC1	i
CCOc1ccc(C(=O)COC(=O)Cn2cnc3ccccc3c2=O)cc1	i
O=C(NCc1ccccc1)N[C@H]1CO[C@H]2[C@@H]1OC[C@@H]2n1cc(-c2ccccn2)nn1	i
C(#CC(c1ccccc1)(c1ccccc1)C1CCCCC1)CN1CCOCC1	i
CCc1ccccc1NC(=O)c1ccc2c(Cl)c3c(nc2c1)CCCC3	i
COCc1ccc2c(c1)c(OC(C)(C)C(=O)Nc1ccccn1)nn2Cc1cccc(OC)c1	i
SMILES	KDM5B inh
Cc1c(F)cccc1NC(=O)Nc1cccc(-c2ccc(N3CCOCC3)nn2)c1	i
CCC1=C(c2ccc(C)cc2)S(=O)(=O)N=C1N1CCC(C(=O)Nc2ccc(OC)cc2OC)CC1	i
O=C(N[C@H]1C[C@H]2C(=O)Nc3ccc(-c4ccsc4)cc3C(=O)N2C1)c1ccccc1	i
CC(C)c1ccc(N2C(=O)[C@@H]3C[C@@H](NC(=O)C4CCN(c5nccc(C(F)(F)F)n5)CC4)CCN3C2=O)cc1	28µM
CC1CCCC(NC(=O)c2ccc(F)cc2Br)C1C (stereo not drawn)	i
C[S+](=O)([O-])c1cccc(-c2cnc3[nH]cc(CC(N)=O)c3c2)c1	i
Cn1c(SCc2ccc(F)cc2)nc2ccc(C(=O)NCc3ccc(Cl)cc3)cc21	i
CCNC(=S)NNC(=O)c1ccc(C)cc1	i
Cc1ccc(C2=NN(S(C)(=O)=O)C(c3ccc(F)cc3)C2)cc1 (stereo not drawn)	i
COc1ccccc1C(=O)N1CCC(n2cc(-c3nc(C(C)C)no3)nn2)CC1	i
Cc1nc2nc(CC(=O)Nc3ccccc3F)nn2c(C)c1Cc1ccccc1Cl	i
COc1ccc(-c2cc(C(=O)NCc3cnn(C)c3)c3c(c2)N(C)CCO3)cc1	35µM
CCC(=O)N1Cc2ccccc2CC2(CCCN(C)C2)C1 (stereo not drawn)	i
CS(=O)(=O)c1ccc(CN2C[C@H](O)C[C@H]2c2nc(-c3cnccn3)no2)cc1	35.5µM
CC(C)Cn1c(SCC(=O)NCc2ccccc2Cl)nc2ncccc2c1=O	i
Cc1ccccc1Cn1cnc(NC(=O)c2ccn(COc3ccc(F)cc3F)n2)n1	i
CCCc1noc(-c2cccn3c(CNC(=O)c4ccc(OC)cc4C)nnc23)n1	i
CCOC(=O)Cc1csc(NC(=O)Cc2c(C)c3c(OC)cc(C)cc3oc2=O)n1	i
COc1ccc(Nc2ncnc3onc(C)c23)cc1Cl	i
Cc1cc(C(=O)NC2CCCC2)c2c(C3CCCN3)noc2n1 (stereo not drawn)	i
Cc1ccc(C(=O)N2CCC3(CC2)COc2ccccc2C(=O)N3)cc1	i
CC(Sc1ccccc1Cl)C(=O)O (stereo not drawn)	i
N=c1nnc(-c2ccc(Cl)cc2)cn1O	i
CC1(C)[C@H]2CC[C@@H](CNC(=O)c3ccccc3Cl)[C@@H]1C2	i
CCOC(=O)c1cc(CC)sc1NC(=O)Cn1nnc(-c2ccccc2)n1	i
SMILES	KDM5B inh
CC1=C/C(=N\NC(=S)Nc2ccccc2F)CC1	i
O=C(O)c1cc2c(Br)cccc2[nH]1	i
Cc1cc(C(=O)OCC(=O)c2ccc(OC(=O)c3ccccc3)cc2)c2ccccc2n1	i
CC1(CNC(=O)NCc2ccc(F)cc2)CCOCC1	i
O=C(Nc1ccc(F)cc1)c1ccc2cc[nH]c2n1	112µM
Cc1ccccc1S(=O)(=O)N1CCCC(Cc2noc(-c3cccnc3)n2)C1 (stereo not drawn)	i
Cn1cc(-c2ccc(CO)cc2)c2nc(COc3ccccc3)cn2c1=O	i
O=C(CC1CC2CCC1C2)NCC12CC3CC(CC(C3)C1)C2 (stereo not drawn)	i
Cc1nn2c(c1-c1ccccc1OCc1ccccc1)N(Cc1ccc(OCC(=O)O)cc1)CCC2	i
CCc1nc2c(c(-c3ccc(Cl)cc3)n1)CCN([S+](=O)([O-])c1ccccc1)CC2	i
CN(C)C(=O)c1[nH]cnc1C(=O)NCC(C)(C)C	i
CC1=NN(c2cc(C)[nH]n2)C(c2ccccc2)C1 (stereo not drawn)	i
CC(O)CNCc1ccc(-c2cccc(C(F)(F)F)c2)o1 (stereo not drawn)	i
COCCN(C)C[C@@H]1CN(C(=O)c2nc(-c3ccccc3)[nH]c2C)C[C@@H]1CO	i
Cc1cc(C(=O)N[C@@H]2CN(c3ccncn3)C[C@H]2CN(C)C)no1	i
Cn1cc(-c2ccncc2)cc1C(=O)N1CCN(c2ccccn2)CC1	i
COCCNC(=O)N[C@@H]1CN(c2ncccn2)C[C@H]1CN(C)C	22µM
Cc1cccc(NC(=O)N2CCCC2c2cccs2)c1C (stereo not drawn)	i
O=C(c1ccc[nH]c1=O)N1CCC(n2cc(-c3nc(-c4ccccc4)no3)nn2)CC1	i
CCc1nc2c(=O)n(CC(=O)NCc3cccc(Cl)c3)nc(C)c2s1	i
CC(C)C(C)(C#N)NC(=O)CSc1ccc2ccccc2n1 (stereo not drawn)	i
CC(SC(C)c1c(F)cccc1F)C(=O)NC(N)=O (stereo not drawn)	i
CC(C)(Oc1nn(CC2CCOCC2)c2ccccc12)C(=O)NCCc1ccccc1	35.5µM
CCOC(=O)c1ccc(NC(=O)CN2CCN(C(=O)C3CCCO3)CC2)cc1 (stereo not drawn)	i
CN(C)Cc1ccc2c(c1)c(OC(C)(C)C(=O)NCCN1CCOCC1)nn2Cc1ccccc1	22.4µM
Cn1cc(-c2cccnc2)c2nc(COc3ccccc3)cn2c1=O	i
CC(=O)c1ccc(S(=O)(=O)Nc2cc(Cl)ccc2C(=O)N(C)C)cc1	i

Source: PubChem BioAssay
